Results as given in PubChem BioAssay.
Several values for one entry are separate records, joined by “and”; a condition that tells them apart may be missing. Equal entries are not always repeated. Results filed as inconclusive are left out. Activity calls are given as the source filed them.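 How the source made its calls, unless noted: active means normalized viability below 100% at a tested concentration; inactive means the rest.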

Assays:
[1] = viability loss in pontine glioma line – cell-based, SU-DIPG-XVII, MIPE5.0, CellTiter-Glo, qHTS, dose response (AID 1347060; cut-off not given, nearly all actives have AC50 up to about 26 µM;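 on AC50: cells exposed to compound for 48 hours before viability readout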); conditions: CellTiter-Glo ATP luminescence
[2] = viability loss in pontine glioma line – cell-based, SU-DIPG-XIII, MIPE4.0, CellTiter-Glo, qHTS, dose response (AID 1347061; cut-off not given, nearly all actives have AC50 up to about 37 µM;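 further: cells exposed to compound for 48 hours before readout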); conditions: CellTiter-Glo ATP luminescence
[3] = viability loss in pontine glioma line – cell-based, SU-DIPG-XXV, MIPE5.0, CellTiter-Glo, qHTS, dose response (AID 1347065; cut-off not given, nearly all actives have AC50 up to about 26 µM;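 further: cells exposed to compound for 48 hours before ATP readout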); conditions: CellTiter-Glo ATP luminescence
[4] = growth inhibition of DIPG cells – cell-based, MIPE4.0 library, CellTiter-Glo luminescence, qHTS (AID 1347066; cut-off not given, nearly all actives have AC50 up to about 30 µM;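 further: cells exposed to compound for 48 hours before readout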); conditions: SU-DIPG-VI viability, CellTiter-Glo ATP luminescence
[5] = JHH-DIPG-1 glioma cell viability, MIPE5.0 library, CellTiter-Glo luminescence, qHTS (AID 1347067; cut-off not given, nearly all actives have AC50 up to about 26 µM;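 further: cells exposed to compound for 48 hours before readout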); conditions: JHH-DIPG-1 glioma viability, CellTiter-Glo ATP luminescence
[6] = growth inhibition of DIPG cells – cell-based, MIPE5.0 library, qHTS (AID 1347068; cut-off not given, nearly all actives have IC50 up to about 30 µM;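 on IC50: cells exposed to compound for 48 hours before viability readout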); conditions: SU-DIPG-XXV viability
[7] = liver-stage malaria parasite load reduction – cell-based, known kinase inhibitor set, luminescence, hepatoma host viability (AID 624392; call rule not given here;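 further: infected cells incubated roughly two days before readout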); conditions: Plasmodium liver stage in hepatoma cells, luciferase luminescence, concentration not given here; liver cell % of control: measured here: host liver cell viability; parasite % of control: stronger effect = lower value
[8] = viability loss in pontine glioma line – cell-based, SU-DIPG-IV, MIPE4.0, CellTiter-Glo, qHTS, dose response (AID 1347063; cut-off not given, nearly all actives have AC50 up to about 30 µM;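 further: compound exposure lasted 48 hours before the viability readout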); conditions: CellTiter-Glo ATP luminescence
[9] = viability loss in pontine glioma line – cell-based, SU-DIPG-XIII, MIPE5.0, CellTiter-Glo, qHTS, dose response (AID 1347064; cut-off not given, nearly all actives have AC50 up to about 23 µM;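 on AC50: cells exposed to compound for 48 hours before the viability read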); conditions: CellTiter-Glo ATP luminescence
[10] = compounds altering HSF1 focus formation in cells – imaging, Selleck Cancer Library (AID 1347162; in the data active means plate-normalised HSF1 focus index below about 0.46); conditions: human cells, HSF1 nuclear foci imaging, at 10 µM; SSMD: measured here: HSF1 foci SSMD mean; cell count: measured here: cell number; plate-normalised HSF1 focus index: stronger effect = lower value
[11] = viability loss with induced miR-34 in A549 – imaging, A549 dox-inducible miR-34, nuclei and caspase counts, primary screen (AID 1347080;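 active means compounds whose cell count with miR-34 switched on is under 0.7 times the count with it off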); conditions: A549 miR-34 inducible, Hoechst nuclei count, 48 h
[12] = MELAS cybrid and Rieske KO viability enhancers – cell-based, MELAS cybrids, Rieske KO mouse fibroblasts, CellTiter-Glo, primary screen (AID 1508586;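 active means mean z-score across replicates of 1.96 or higher in either the MELAS or the Rieske mutant cell line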;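 further: z relative to plate mean and SD of compound and empty wells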); conditions: low glucose
[13] = drug combination growth inhibition, ovarian cancer – cell-based, oncology-focused library, rucaparib conditional, profiling panel (AID 1508598); conditions: patient-derived ovarian cancer cells, CellTiter-Glo viability, 144 h, stronger effect = lower value
[14] = viability loss in pontine glioma line – cell-based, JHH-DIPG-1, MIPE4.0, CellTiter-Glo, qHTS, dose response (AID 1347062; cut-off not given, nearly all actives have AC50 up to about 27 µM;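 on AC50: cells exposed to compound for two days before readout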); conditions: JHH-DIPG-1 viability, CellTiter-Glo ATP luminescence
[15] = stronger effect = lower value, cell number ratio, induced over uninduced
[16] = measured here: relative caspase fold change +Dox/-Dox
[17] = measured here: total cells with miR-34 induction, stronger effect = lower value
[18] = measured here: total cells without miR-34 induction
[19] = MELAS cybrid survival, CellTiter-Glo 48 h, stronger effect = higher value
[20] = Rieske KO mouse fibroblast survival, CellTiter-Glo 72 h
[21] = at 0.000305 µM, OCI-C5x cells, with rucaparib 10 µM, 100% = cells with rucaparib alone
[22] = at 0.000305 µM, OCI-C5x cells, without rucaparib
[23] = at 0.000305 µM, OCI-P5x cells, with rucaparib 20 µM, 100% = cells with rucaparib alone
[24] = at 0.000305 µM, OCI-P5x cells, without rucaparib
[25] = at 0.00122 µM, OCI-C5x cells, with rucaparib 10 µM, 100% = cells with rucaparib alone
[26] = at 0.00122 µM, OCI-C5x cells, without rucaparib
[27] = at 0.00122 µM, OCI-P5x cells, with rucaparib 20 µM, 100% = cells with rucaparib alone
[28] = at 0.00122 µM, OCI-P5x cells, without rucaparib
[29] = at 0.00488 µM, OCI-C5x cells, with rucaparib 10 µM, 100% = cells with rucaparib alone
[30] = at 0.00488 µM, OCI-C5x cells, without rucaparib
[31] = at 0.00488 µM, OCI-P5x cells, with rucaparib 20 µM, 100% = cells with rucaparib alone
[32] = at 0.00488 µM, OCI-P5x cells, without rucaparib
[33] = at 0.0195 µM, OCI-C5x cells, with rucaparib 10 µM, 100% = cells with rucaparib alone
[34] = at 0.0195 µM, OCI-C5x cells, without rucaparib
[35] = at 0.0195 µM, OCI-P5x cells, with rucaparib 20 µM, 100% = cells with rucaparib alone
[36] = at 0.0195 µM, OCI-P5x cells, without rucaparib
[37] = at 0.0781 µM, OCI-C5x cells, with rucaparib 10 µM, 100% = cells with rucaparib alone
[38] = at 0.0781 µM, OCI-C5x cells, without rucaparib
[39] = at 0.0781 µM, OCI-P5x cells, with rucaparib 20 µM, 100% = cells with rucaparib alone
[40] = at 0.0781 µM, OCI-P5x cells, without rucaparib
[41] = at 0.313 µM, OCI-C5x cells, with rucaparib 10 µM, 100% = cells with rucaparib alone
[42] = at 0.313 µM, OCI-C5x cells, without rucaparib
[43] = at 0.313 µM, OCI-P5x cells, with rucaparib 20 µM, 100% = cells with rucaparib alone
[44] = at 0.313 µM, OCI-P5x cells, without rucaparib
[45] = at 1.25 µM, OCI-C5x cells, with rucaparib 10 µM, 100% = cells with rucaparib alone
[46] = at 1.25 µM, OCI-C5x cells, without rucaparib
[47] = at 1.25 µM, OCI-P5x cells, with rucaparib 20 µM, 100% = cells with rucaparib alone
[48] = at 1.25 µM, OCI-P5x cells, without rucaparib
[49] = at 5 µM, OCI-C5x cells, with rucaparib 10 µM, 100% = cells with rucaparib alone
[50] = at 5 µM, OCI-C5x cells, without rucaparib
[51] = at 5 µM, OCI-P5x cells, with rucaparib 20 µM, 100% = cells with rucaparib alone
[52] = at 5 µM, OCI-P5x cells, without rucaparib

NC1=N[C@@]2(c3cc(NC(=O)c4ccc(F)cn4)ccc3F)COC[C@H]2CS1
inactive: outcome [1] | outcome [2] | outcome [3] | outcome [4] | outcome [5] | outcome [6]

CCC(=O)N1CCN(c2ccc(-n3c(=O)ccc4cnc5ccc(-c6cnc7ccccc7c6)cc5c43)cc2C(F)(F)F)CC1
56.3% and 62.9% and 78.1%: liver cell % of control [7]
1.96: SSMD [10]
inactive: plate-normalised HSF1 focus index [10] 1.1
active: AC50 [1] 0.0456 µM | AC50 [2] 1.32 µM | AC50 [8] 0.0662 µM | AC50 [9] 0.162 µM | AC50 [3] 0.0811 µM
7220: cell count [10]

Cc1cn(-c2cc(NC(=O)c3ccc(C)c(Nc4nccc(-c5cccnc5)n4)c3)cc(C(F)(F)F)c2)cn1
1440: cell count [11, 18]
7680: cell count [10]
0.941: fold change [11, 16]
0.723: SSMD [10]
inactive: parasite % of control [7] 40.6% and 49.1% and 89.8% | outcome [2] | fold change [11, 15] 0.874 | plate-normalised HSF1 focus index [10] 1.05 | viability [13, 21] 106% | viability [13, 22] 116% | viability [13, 23] 103% | viability [13, 24] 105% | viability [13, 25] 108% | viability [13, 26] 117% | viability [13, 27] 100% | viability [13, 28] 101% | viability [13, 29] 109% | viability [13, 30] 116% | viability [13, 31] 103% | viability [13, 33] 105% | viability [13, 34] 127% | viability [13, 35] 102% | viability [13, 37] 117% | viability [13, 38] 116% | viability [13, 40] 104% | viability [13, 41] 107% | viability [13, 42] 118% | viability [13, 43] 116% | viability [13, 44] 103% | viability [13, 45] 127% | viability [13, 46] 117% | viability [13, 49] 139% | viability [13, 50] 116%
1260: cell count [11, 17]
-0.657: z-score [12, 20]
96.6% and 104% and 98.4%: liver cell % of control [7]
active: AC50 [1] 10.5 µM | AC50 [8] 8.33 µM | AC50 [3] 10.5 µM | AC50 [5] 11.8 µM | z-score [12, 19] 3.41 | viability [13, 32] 98.8% | viability [13, 36] 91.4% | viability [13, 39] 98.7% | viability [13, 47] 97.7% | viability [13, 48] 91.7% | viability [13, 51] 68% | viability [13, 52] 30.3%

CCC(=O)NC[C@H](Cc1ccc(OCCc2nc(-c3ccccc3)oc2C)cc1)N/C(C)=C\C(=O)c1ccc(C(F)(F)F)cc1
inactive: outcome [2] | outcome [4] | outcome [6]
active: AC50 [1] 16.6 µM | AC50 [8] 8.33 µM | AC50 [3] 13.2 µM

N#CC(c1ccnc(NCCc2cccnc2)n1)c1nc2ccccc2s1 (stereo not drawn)
active: AC50 [1] 11.8 µM | AC50 [8] 13.2 µM | AC50 [3] 11.8 µM | AC50 [5] 18.6 µM
inactive: outcome [2] | outcome [6]

C[C@@H](NC(=O)c1ncnc(N)c1Cl)c1ncc(C(=O)Nc2cc(C(F)(F)F)c(Cl)cn2)s1
active: AC50 [1] 16.6 µM | AC50 [2] 18.7 µM | AC50 [9] 14.8 µM | AC50 [5] 5.9 µM
inactive: outcome [4] | outcome [6]

O=C(O)[C@H](CC(=O)N1C[C@H]2CCCC[C@H]2C1)Cc1ccccc1
inactive: outcome [1] | outcome [14] | outcome [8] | outcome [9] | outcome [3] | outcome [4] | outcome [5] | outcome [6]

CC1(COc2ccc3c(c2)ncn3-c2ccc3cccc(N4CCC(N)CC4)c3n2)COC1
1.21: fold change [11, 16]
-3.35: z-score [12, 20]
1400: cell count [11, 18]
1330: cell count [11, 17]
7140: cell count [10]
active: AC50 [1] 9.34 µM | AC50 [14] 0.332 µM | AC50 [8] 1.18 µM | AC50 [9] 10.5 µM | AC50 [3] 8.33 µM | AC50 [4] 23.5 µM | AC50 [5] 13.2 µM | IC50 [6] 26.3 µM | viability [13, 49] 77.3% | viability [13, 50] 77.6% | viability [13, 51] 4.5% | viability [13, 52] 81.8%
-2.3: SSMD [10]
inactive: fold change [11, 15] 0.944 | plate-normalised HSF1 focus index [10] 0.92 | z-score [12, 19] 0.899 | viability [13, 21] 110% | viability [13, 22] 122% | viability [13, 23] 122% | viability [13, 24] 113% | viability [13, 25] 115% | viability [13, 26] 125% | viability [13, 27] 119% | viability [13, 28] 120% | viability [13, 29] 111% | viability [13, 30] 121% | viability [13, 31] 120% | viability [13, 32] 117% | viability [13, 33] 115% | viability [13, 34] 127% | viability [13, 35] 119% | viability [13, 36] 127% | viability [13, 37] 119% | viability [13, 38] 130% | viability [13, 39] 131% | viability [13, 40] 120% | viability [13, 41] 116% | viability [13, 42] 137% | viability [13, 43] 129% | viability [13, 44] 123% | viability [13, 45] 102% | viability [13, 46] 131% | viability [13, 47] 142% | viability [13, 48] 119%
